Assay outcomes deposited in PubChem by National Center for Advancing Translational Sciences (NCATS).
SARS PLP yeast – qHTS of Yeast-based Assay for SARS-CoV PLP; actives 0.19% (n = 330,000); S. cerevisiae expressing SARS-CoV PLpro, growth rescue; Potency, µM (top dose mostly 32.9 µM), inactives show at the top dose activity, positive = growth rescue, usual class: activators; calls by dose curve; also: potency is read from the fitted curve at half-maximal effect; 0% is about no effect; nearly all actives have a fitted effect of over 55% in size
HCV inhibitor – qHTS Assay for Inhibitors of Hepatitis C Virus (HCV). Huh7.5.1 HCVcc-Cre infection, luciferase reporter, 44 h. actives 3.4% (n = 340,000). Potency, µM (series often up to 41.8 µM), inactives show top-dose activity change, negative = inhibition, usual class: inhibitors; also: potency is read from the fitted curve at half-maximal effect; % is scaled to controls: 0 for no effect and ±100 for the full control effect
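HCVcc-Cre virus at an moi near 0.5 was added right after compound to cells cultured 4 h from seeding (1,000 cells/well). Luciferase activity was determined 44 h later, 15 min after substrate addition at RT.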
Sm TGR block – qHTS Assay for the Inhibitors of Schistosoma Mansoni Peroxiredoxins | Schistosoma mansoni thioredoxin glutathione reductase (TGR), Q962Y6 | purified TGR, DTNB reduction, TNB absorbance 405 nm | Potency, µM (titrated, usually from 114 µM), inactives show at the top dose activity change, negative = inhibition, usual class: inhibitors | actives 3% (n = 360,000) | AID 485364, 2010; also: potency is read from the fitted curve at half-maximal effect; % is scaled to controls: 0 for no effect and ±100 for the full control effect; nearly all actives have a fitted effect of over 60% in size
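Kinetic colorimetric format: TGR-catalysed, NADPH-driven DTNB reduction monitored via TNB absorbance. Enzyme dispensed at 20 nM; compound exposure 15 min at room temperature before reaction start.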
HCMV antiviral – qHTS Assay for inhibitors of the human cytomegalovirus (HCMV). HFF cells, HCMV-luciferase reporter, 72 h; stronger effect = lower value. activity change, negative = inhibition, % at 57.5 µM. actives 4.5% (n = 410,000); in the data active = activity change below about -60%; inconclusive = no clear call, values can overlap the other calls; inactive = above about -39%; also: % is scaled to controls: 0 for no effect and ±100 for the full control effect
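HFF cells seeded 16 h at 37C, treated with compounds, infected with luciferase-reporter HCMV at MOI 1 PFU/cell; luciferase read at 72 h post infection, normalized to buffer-only and Salinomycin controls.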
Pf growth 48h – Primary qHTS for delayed death inhibitors of the malarial parasite plastid, 48 hour incubation; actives 5.9% (n = 310,000); AID 504832, 2011; Potency, µM (titrated, usually from 28.7 µM), inactives show top-dose activity change, negative = inhibition, actives largely listed as inhibitors; P. falciparum luciferase growth in erythrocytes, 48 h; also: potency is read from the fitted curve at half-maximal effect; % is scaled to controls: 0 for no effect and ±100 for the full control effect
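A one-generation exposure of luciferase-tagged malaria parasites in RPMI 1640/Albumax erythrocyte culture, 37 C and 5% CO2. Inhibition is inferred from decreased luminescence after adding detection reagent.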
Pf growth 96h – Primary qHTS for delayed death inhibitors of the malarial parasite plastid, 96 hour incubation | P. falciparum luciferase reporter growth, 96 h | Potency, µM (highest dose often 28.7 µM), for the others: top-dose activity change, negative = inhibition, hits mostly inhibitors | actives 6.9% (n = 320,000); also: potency is read from the fitted curve at half-maximal effect; % is scaled to controls: 0 for no effect and ±100 for the full control effect
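Readout is luminescence from an integrated firefly luciferase in P. falciparum. Red cells, 2% hematocrit and 0.05% parasitemia final, were cultured with compound through two parasite generations (96 hours) at 37 C, 5% CO2.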
Active calls of the source: *; ? = inconclusive; . = not tested or not shown; + = active, no number; ! = not confirmed by another sample; [ ] = another dose, or the depositor's remark. In the library only some 15% were active in any assay of this set; here they are far more common. Unless noted, calls follow the shape of the dose curve; as a rule, active = well fitted curve in the direction sought with a large enough effect; inconclusive = small, poorly fitted or top-dose-only effect, or another doubt; inactive = no such curve, though single readings can be large; an effect the other way counts as inactive or inconclusive.

SMILES | SARS PLP yeast | HCV inhibitor | Sm TGR block | HCMV antiviral | Pf growth 48h | Pf growth 96h
COc1ccc(Nc2c(-c3ccco3)nc3cccc(C)n23)cc1 | -8% | -13% | -11% | 8 | 0% | 2.6µM*
COc1ccc(/C=C2/C(=O)OCc3cc(OC)c(OC)cc32)cc1 | -24% | ? | -3% | -26 | 0% | -50%
CSC(=NC#N)N1CCN(C(c2ccccc2)c2ccccc2)CC1 | -5% | -22% | ? | 1 | ? | ?
COc1ccc(-n2c(SC(C)C(=O)Nc3ncc(Cl)cc3Cl)nc3ccccc32)cc1 (centres undefined) | 1% | ? | -20% | -85* | 10µM* | ?
CN(C)c1ccc(-c2nc3ccccn3c2Nc2ccc3c(c2)OCCO3)cc1 | . | . | -7% | -96* | . | .
Cc1cccc(C)c1NC(=O)CN(C)C(=O)C1CCN(c2ncnc3sc(C)c(C)c23)CC1 | -1% | ? | 9% | ? | ? | 7.4µM*
Cc1cccc(OCc2nnc(SCC(=O)N(C(C)C)C(C)C)n2Cc2ccco2)c1C | -3% | 2% | ? | -12 | 12µM* | ?
Cc1onc(C(=O)N2CCC(Cc3ccccc3)CC2)c1[N+](=O)[O-] | 5% | ? | -4% | -91* | ? | ?
Cc1ccc(NC(=S)N=Nc2c(O)n(C)c3ccc(S(=O)(=O)N4CCOCC4)cc23)cc1C | 15% | 8% | 1% | ? | 3.3µM* | -27%
O=C(COc1ccc2ccccc2c1)N1c2ccccc2Sc2ccccc21 | -8% | -5% | 7% | 16 | ? | 13µM*
COc1ccccc1NC(=O)CSc1nnc(COc2ccccc2C)o1 | -4% | ? | -7% | -14 | 15% | -7%
CCOC(=O)C1CCCN(CCC(=O)Nc2cc(C)ccc2C)C1 (centres undefined) | -1% | 8% | . | -16 | -4% | 6.6µM*
c1ccc(-c2nnc3nc(N4CCCCC4)nc(N4CCCCC4)n23)cc1 | . | ? | . | 9 | . | .
Cc1cc(C(=O)N[C@H](c2ccccc2)[C@@]2(C)C[C@@H]2[C@@H](C)C(=O)Nc2ccc3ccccc3c2)no1 | 14% | ? | -9% | 4 | ? | 12µM*
NC(=O)c1cc[n+](CC2=C(C(=O)[O-])N3C(=O)[C@@H](NC(=O)Cc4cccs4)[C@@H]3SC2)cc1 | . | . | . | . | -12%[12.8 µM] | -13%[12.8 µM]
Cc1cc(C)cc(-n2nnc(C(=O)NCc3ccccc3)c2N)c1 | -1% | 11% | 0% | 25 | 13µM* | ?
CCC(C)(C)C1CCc2[nH]nc(C(=O)NCCCNC(=O)OC(C)(C)C)c2C1 (centres undefined) | -1% | 17% | -2% | -11 | 9.3µM* | -10%
COCCOc1ccc(C(F)(F)F)cc1NC(=O)CN1C(=O)NC2(CCc3ccccc32)C1=O (centres undefined) | 6% | ? | 8% | -11 | ? | ?
COc1cccc(-c2nc(CS(=O)(=O)CC(=O)NCCc3ccc(OC)cc3OC)c(C)o2)c1 | 1% | ? | 25µM*! | -26 | ? | 5%
CC1NS(=O)(=O)c2cc([N+](=O)[O-])ccc21 (centres undefined) | . | . | . | -12 | . | .
CCn1c(SCC(=O)N2CC(C)OC(C)C2)nc2c([nH]c3ccccc32)c1=O (centres undefined) | 1% | -11% | 1% | 36 | 6.6µM* | ?
CCOC(=O)N1CCN(C(=O)/C=C/c2cccc([N+](=O)[O-])c2)CC1 | 1% | 8% | 2% | -19 | -14% | ?
Cc1noc(C)c1S(=O)(=O)Nc1ccc2c(c1)C(=O)N([C@H](C)CO)C[C@H](C)[C@@H](CN(C)C(=O)CCCN(C)C)OCCCC[C@@H](C)O2 | . | . | . | 4 | . | .
CN(Cc1cccnc1)C(=O)Cc1ccc(NS(=O)(=O)c2cccc(C(F)(F)F)c2)cc1 | 3% | -8% | -7% | 13 | -17% | -24%
O=C(NCCS(=O)(=O)NC1CCCC1)c1ccccc1 | 0% | 10% | -6% | 7 | 26% | 59%
SMILES | SARS PLP yeast | HCV inhibitor | Sm TGR block | HCMV antiviral | Pf growth 48h | Pf growth 96h
Cc1ccc(C(=O)NCC(=O)OCC(=O)Nc2ccccc2[N+](=O)[O-])cc1 | -3% | 14% | -3% | 11 | 25% | ?
Cc1ccc(S(=O)(=O)N(C)C[C@H]2OCc3cn(nn3)CCCC(=O)N([C@H](C)CO)C[C@@H]2C)cc1 | . | . | . | -21 | . | .
CC1(C(=O)NS(=O)(=O)C2CC2)CCCN(C(=O)c2cccnc2Oc2ccccc2)C1 (centres undefined) | . | . | . | 10 | . | .
COc1ccc(CNC(=O)c2ccc3c(c2)nc2n3CCCCC2)c(OC)c1 | . | . | -4% | 41 | . | .
CCCCOC(=O)n1c(=O)oc2ccccc21 | -5% | 15% | 5% | -101* | 75% | ?
Cc1cccc(-c2noc(CNC(=O)c3ccccc3Br)n2)c1 | . | . | 18% | -18 | . | .
NC(=O)CC(NC(=O)Cc1cccc2ccccc12)c1ccc(N2CCN(c3ccc(F)cc3)CC2)c([N+](=O)[O-])c1 (centres undefined) | 0% | 10% | 12% | 45 | ? | ?
COc1ccc(C#Cc2ccc([C@H]3[C@H](CO)N4CCCCN(S(=O)(=O)c5cn(C)cn5)C[C@@H]34)cc2)cc1 | . | . | . | 22 | . | .
Cc1c(C(=O)O)cccc1-n1c(C)cc(/C=C(/C#N)C(=O)NCc2ccccc2)c1C | 0% | 1% | . | -1 | ? | ?
CC1CCCN(c2c(S(=O)(=O)c3ccccc3)cnc3ccc(Cl)cc23)C1 (centres undefined) | . | . | -3% | 2 | . | .
CCOC(=O)c1cc(-c2ccccc2)n(CCCC(=O)Nc2ccccc2C)c1C | . | . | 6% | ? | . | .
CC1CCCCN1C(=S)Nc1ccc2nc3n(c(=O)c2c1)CCCCC3 (centres undefined) | -31% | ? | ? | -104* | 15% | 23%
CSc1oc(-c2ccco2)nc1S(=O)(=O)c1ccccc1 | -4% | -4% | 35µM* | -34 | . | 1%
CCOC(=O)c1c(C)oc2c1c(C=NCc1ccccn1)c(O)c1ccccc12 | -13% | 4.5µM* | ? | -32 | 2.1µM* | ?
O=c1[nH]c(-c2ccccn2)nc(C(F)(F)F)c1Br | -6% | -24% | 11% | 25 | 5.9µM* | 7.4µM*
O=C(NCc1ccccc1)C1CCCN1S(=O)(=O)c1cccc2cccnc12 (centres undefined) | 7% | 4% | -19% | 155 | -6% | 4.7µM*
COc1cc(-c2nc3cnccn3c2Nc2ccccc2)ccc1O | -5% | -22% | -15% | 196 | ? | 5.2µM*
Cc1ccc(C(=O)N2CCN(S(=O)(=O)N3CCCCC3)CC2)cc1 | ? | 10% | 0% | 64 | 14% | 10µM*
COc1ccc(Br)c2c1-c1nc(NC(=O)c3ccccc3SC)sc1C2 | . | . | 0% | -63* | . | .
COc1ccc(NC(=O)N2CCc3c([nH]c4ccc(OC)cc34)C2c2ccc(OC)cc2)cc1 (centres undefined) | . | . | 5% | ? | . | .
